KinaseGlo FLuc: Kinase-Glo luciferase inhibition (counter-screen); actives 0.28% (n = 200,000); AID 1379; Potency, µM (series often up to 38.3 µM), for the others: at the top dose activity change, negative = inhibition, usual class: inhibitors; Q27757; Kinase-Glo luciferase, ATP luminescence, 8 min; note: % is set by controls: 0 for no effect and ±100 for the full control effect; nearly all actives have a fitted effect of over 60% in size
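Substrate mix (final 50 mM imidazole pH 7.2, 50 mM KCl, 7 mM MgCl2, 10 uM ATP, 0.01% Tween 20, 0.05% BSA) plus pin-tool compound, then Kinase-Glo detection mix; 8 min ambient, luminescence read.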
Rab9 prom act: activates the Rab9 promoter; Huh7 Rab9 promoter-luciferase reporter, luminescence, 24 h; Potency, µM (titrated, usually from 9.22 µM), for the others: at the highest dose activation, negative = inhibition, most hits filed as activators; actives 2.8% (n = 320,000); AID 485297; note: % of control where 0% means no effect; nearly all actives have a fitted effect of over 60% in size
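Quantitative HTS format; Huh7 Rab9-luciferase reporter cells (1500/well) receive compound 2 h post-plating, incubate 24 h at 37 °C, then get luciferase reagent for 10 min before luminescence reading.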
SMN2 splice up: increases expression of the SMN2 splice variant | Potency, µM (top dose mostly 46.1 µM), for the others: top-dose activity change, positive = activation, actives largely listed as activators | HEK293 SMN2-luciferase splicing reporter, luminescence, 30-36 h | actives 2.8% (n = 210,000); note: % of control where 0% means no effect; nearly all actives have a fitted effect of over 55% in size
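HEK293 cells carry an SMN2 […]–luciferase reporter in which exon 7 inclusion puts luciferase in frame. Cells were plated 10-12 h before compound addition, then incubated 30-36 h at 37C. ONE-Glo luminescence was read; sodium butyrate at 4.5 mM final served as control.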
NPC1 prom act: activators of NPC1 promoter. Huh7 NPC1 promoter luciferase reporter, 24 h. Potency, µM (titrated, usually from 9.22 µM), for the others: at the top dose activation, most hits filed as activators. actives 2.4% (n = 320,000). AID 485313; note: % of control where 0% means no effect; nearly all actives have a fitted effect of over 60% in size
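Cells: Huh7 expressing luciferase under the NPC1 promoter, 1500/well. Seeded 2 h, compound added, incubated 24 h at 37 °C. Luciferase reagent, 10 min ambient, then luminescence.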
FLuc modulator: firefly luciferase modulation, counter-screen for miR-21 project. P08659. purified FLuc, Km substrates, luminescence inhibition. Potency, µM (doses to about 57.5 µM), without a hit: at the top dose activity change, negative = inhibition, actives largely listed as inhibitors. actives 6.9% (n = 360,000). AID 588342;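 note: plate controls were vehicle for no effect and reference inhibitor for full effect; nearly all actives have a fitted effect of over 55% in size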
Target sequence (P08659 whole entry, looked up): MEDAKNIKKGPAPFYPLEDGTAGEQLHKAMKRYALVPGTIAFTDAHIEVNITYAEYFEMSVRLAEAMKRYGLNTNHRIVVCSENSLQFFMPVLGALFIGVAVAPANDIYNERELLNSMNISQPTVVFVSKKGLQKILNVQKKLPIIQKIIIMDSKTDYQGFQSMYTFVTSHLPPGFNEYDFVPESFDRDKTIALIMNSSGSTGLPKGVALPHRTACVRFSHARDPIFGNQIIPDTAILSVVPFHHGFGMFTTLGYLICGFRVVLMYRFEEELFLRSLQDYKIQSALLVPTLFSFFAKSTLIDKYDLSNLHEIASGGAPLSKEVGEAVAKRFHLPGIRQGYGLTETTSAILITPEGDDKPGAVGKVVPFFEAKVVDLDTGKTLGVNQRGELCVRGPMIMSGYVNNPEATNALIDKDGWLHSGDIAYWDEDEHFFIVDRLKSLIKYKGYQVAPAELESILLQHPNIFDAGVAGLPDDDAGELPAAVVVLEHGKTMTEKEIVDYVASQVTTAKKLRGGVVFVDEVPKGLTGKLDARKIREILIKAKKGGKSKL
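Purified P. pyralis luciferase (10nM final) with 10uM D-luciferin and 10uM ATP (Km levels) in 50mM Tris acetate pH 7.5, 10mM Mg acetate, 0.01% Tween-20, 0.05% BSA; qHTS 6-point titration, ~60 µM downward; luminescence read.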
An asterisk follows results filed as active; ? = inconclusive; . = no result given; ! = not confirmed by another sample; [ ] = another dose, or the depositor's remark. Rows were chosen to be rich in hits. Some 7.3% of all compounds tested hit in one or more screens of this group. Calls come from the whole dose curve; as a rule, active = well fitted curve in the direction sought with a large enough effect; inconclusive = small, poorly fitted or top-dose-only effect, or another doubt; inactive = no such curve, though single readings can be large; an effect the other way counts as inactive or inconclusive. Potency is the fitted concentration of half-maximal effect.

SMILES	KinaseGlo FLuc	Rab9 prom act	SMN2 splice up	NPC1 prom act	FLuc modulator
O=C(Nc1ccc(C(=O)OCc2cc(=O)n3ccsc3n2)cc1)c1cccc(F)c1	.	.	.	.	0%
CCN(CC)c1ccc(/C=N/Nc2nn[nH]n2)cc1	.	2%	.	2%	17µM*
CCN1CCN(Cc2ccc3c(c2)Cc2ccccc2-3)CC1	3%	2%	-15%	0%	-5%
CC1Oc2ccccc2C=C1/C=N/NC(=O)c1ccccc1 (centres undefined)	-2%	2.5µM*	14µM*	?	6µM*
Cc1cc2c(cc3c(SCc4ccccc4Cl)nnc(C)n32)o1	.	.	.	.	13µM*
O=C(O)c1cc(N/N=C2/CC(c3ccccc3)Oc3ccccc32)ccc1Cl (centres undefined)	-2%	5%	-3%[1.84 µM]	-1%	27µM*
Cc1sc(NC(=O)C2CCCCC2C(=O)O)c(C(N)=O)c1-c1ccc(C(C)(C)C)cc1 (centres undefined)	-2%	16%	3%	19%	?
CCOC(=O)c1sc2nc3c(SCC(=O)O)cc(C(=O)c4cc(F)ccc4O)cn3c(=O)c2c1C	3%	-3%	23%	1%	8.5µM*
N/C(=N\c1nc2ccccc2o1)NC(=O)c1ccccc1F	-2%	2.5µM*	?	1.6µM*	8.5µM*
Cc1cc(OCc2cn3cccnc3n2)ccc1Cl	-7%	2.8µM*	11µM*	?	21µM*
CC(C)(C)N1C(=O)Cc2c1nc(N)c1c(N)nc(N3CCCCC3CO)c(C#N)c21 (centres undefined)	-1%	23%	2%	24%	8.5µM*
O=C(Nc1nc2ccccc2[nH]1)C1CC1	-11%	0%	10µM*	-15%	?
Cc1ccc(C)c(N2CCN(C(=O)c3cc(S(=O)(=O)N4CCC(C)CC4)cn3C)CC2)c1	.	.	.	.	-1%
O=c1oc2ccccc2cc1-c1cn2cc(Cc3ccc(Cl)cc3)sc2n1	.	.	-2%	.	-1%
c1ccc(-c2noc(-c3cccc4ccccc34)n2)cc1	1%	14%	11µM*	26%	6µM*
CCSc1nnc(-c2c[nH]c3ccccc23)o1	.	4µM*	.	3.2µM*	19µM*
Cc1ccc(C(=O)Nc2cccc(NC(=O)c3ccc(C)o3)n2)o1	.	8%	.	-5%	15µM*
Cc1cccnc1NC(=O)COc1ccc2c(c1)CCC2	.	?	.	?	17µM*
Cc1cc(C)cc(NC(=O)c2ncn(-c3ccccc3)n2)c1	.	.	11µM*	.	?
CC1CCN(C(=O)CN2CCSc3ccc(S(=O)(=O)N(C)C)cc32)CC1	.	.	.	.	5%
CC(=O)Nc1ccc(NC(=O)c2oc3ccc4c(c3c2C)C(=O)CC(C)(C)O4)cc1	.	.	.	.	8.5µM*
CCOC(=O)Cc1csc(NC(=O)c2cc3ccccc3o2)n1	?	?	1%	?	11µM*
CC1CCCN(c2nc3c(-c4ccc(Cl)cc4)nnn3c3ccccc23)C1 (centres undefined)	.	.	9%	.	2%
O=C1NC(=S)S/C1=C\c1cc2ccccc2nc1N1CCCCC1	.	-3%	.	-4%	-1%
CCc1ccc(CNC(=O)c2cnc3sc(N4CCOCC4)nn3c2=O)cc1	.	.	.	.	3%
SMILES	KinaseGlo FLuc	Rab9 prom act	SMN2 splice up	NPC1 prom act	FLuc modulator
COc1ccc(CNC(=O)CCn2cccn2)cc1	.	.	.	.	4%
O=C(CSc1nc2c([nH]c3ccccc32)c(=O)n1-c1ccc(F)cc1)N1CCCc2ccccc21	.	.	.	.	-1%
CCNc1nnc(SCC(=O)c2cc(C)n(C3CC3)c2C)s1	.	15%	.	1%	-23%
Cc1ccccc1OCCSc1nnc(-c2ccc([N+](=O)[O-])cc2)o1	.	.	.	.	-6%
COc1ccc(NC(=O)C2=C(C)Nc3ncnn3C2c2cccn2C)cc1 (centres undefined)	.	.	.	.	1%
Oc1ccccc1/C=N/Nc1nc2ccccc2o1	.	-17%	.	-15%	1.9µM*
CCC(=O)N1CCc2cc(CNC(=O)Nc3cc(C)ccc3C)ccc21	.	.	.	.	4%
COc1ccccc1OCc1nc(-c2cccc(C)c2)no1	.	.	?	.	8.5µM*
CCc1cccc(NC(=S)N2CCC(c3ccccc3)C2)c1 (centres undefined)	1%	?	68%	?	24µM*
COc1ccc(OC)c(/C=C/c2nc3ccccc3c(=O)n2-c2ccc(F)c(Cl)c2)c1	.	.	.	.	4%
Cc1ccc(N(CC(=O)N/N=C/c2cc(C)n(-c3ccccc3C)c2C)S(C)(=O)=O)cc1	-2%	3%	1%	-5%	17µM*
COc1ccc(-c2cc(-c3cc(OC)ccc3O)[nH]n2)cc1	1%	?	?	?	24µM*
COc1ccc(CNC(=O)C(=O)NCC(c2ccco2)S(=O)(=O)c2cccs2)cc1 (centres undefined)	.	.	.	.	0%
O=C(Nc1ccc(F)cc1)N1CCN(C(=O)c2nsc3ccccc23)CC1	.	.	.	.	-8%
O=C(Nc1nccs1)c1ccc2c(c1)OCO2	.	1.6µM*	.	2.2µM*	6µM*
c1ccc(CN2OCC3Cn4c(nc5ccccc54)C32)cc1 (centres undefined)	.	-5%	.	-3%	-1%
CN=Cc1nc(-c2ccccc2)oc1O	-9%	2.5µM*	11µM*	3.5µM*	17µM*
O=C(O/N=C/C1=C(Cl)c2ccccc2CC1)c1ccc(F)cc1	-9%	-5%	3%	-3%	6.7µM*
COc1ccccc1N1CCN(/N=C/c2cccc(O)c2)CC1	3%	?	6%	19%	13µM*
COc1cc(OC)cc(C(=O)NNc2nc3cc4c(cc3s2)OCO4)c1	0%	1%	-20%	-1%	-14%
COc1ccc(N2CC(NC(=O)C(c3ccccc3)c3ccccc3)CC2=O)cc1 (centres undefined)	.	.	.	.	1%
NC(=O)COC(=O)[C@H](Cc1c[nH]c2ccccc12)NC(=O)c1ccc(F)cc1	.	3%	.	-4%	24µM*
CC(=O)n1cc(/C=N/NC(N)=S)c2ccccc21	7%	-1%	?	0%	0%
CC(=O)c1ccc(OCc2cc(=O)n3ccsc3n2)cc1	-14%	4µM*	?	?	?

Source: PubChem BioAssay
